The values below come from the supplement of paper PMC13380429.

The structures appear in SMILES notation. Values without a mark were called inactive.

The assay deals with Vero E6 infected with SARS-CoV-2. In words: SARS-CoV-2 infection rate relative to infected DMSO; higher = more infection, active = 60 or less. The following applies: 24 h.
Regarding `COc1ccccc1C(=O)Nc1cc2c(cc1N1CCCC1)n(C)c(=O)n2C` (10 µM), the SARS-CoV-2 infection rate was 93.5%.

As for `Cn1c2c(c3ccccc31)CCNCC2` (10 µM), the SARS-CoV-2 infection rate was 103%.

Consider `CCC(=O)OCC(=O)[C@@]1(OC(=O)CC)[C@@H](C)C[C@H]2[C@@H]3CCC4=CC(=O)C=C[C@]4(C)[C@@]3(Cl)[C@@H](O)C[C@@]21C` [beclomethasone-dipropionate] (10 µM), for which the SARS-CoV-2 infection rate is 105%.

In the case of `O=C(O)c1cc(=O)c2c(OCC(O)COc3cccc4oc(C(=O)O)cc(=O)c34)cccc2o1` [cromoglicic-acid] (10 µM), the SARS-CoV-2 infection rate was 87%.

With `COc1ccc2[nH]c(SCc3ncc(C)c(OC)c3C)nc2c1` [omeprazole-sulfide] (10 µM), the SARS-CoV-2 infection rate was 104%.

`CCOC(=O)c1ccc(NC2CCCCC2)c(N)c1` [ferrostatin-1] (10 µM): the SARS-CoV-2 infection rate is 94%.

Regarding `S=C(NCc1ccc2c(c1)OCO2)N1CCN(c2ncnc3c2oc2ccccc23)CC1` [amuvatinib] (0.833333 µM), the SARS-CoV-2 infection rate is 92.5%.

Turning to `O=C(Nc1nc(-c2cc(Cl)cs2)c(N2CCN(C3CCCCC3)CC2)s1)c1cnc(N2CCC(C(=O)O)CC2)c(Cl)c1` [avatrombopag] (10 µM), the SARS-CoV-2 infection rate is 100%.

Take `CC(C)N1Cc2cc(S(C)(=O)=O)ccc2N(CCN2CC=C(c3c[nH]c4cc(F)ccc34)CC2)S1(=O)=O` (10 µM): the SARS-CoV-2 infection rate is 97.5%.

Regarding `COc1ccc(/C=C/C(=O)O)cc1` [trans-4-methoxycinnamic-acid] (10 µM), the SARS-CoV-2 infection rate is 106%.

On to `COc1cc2nc(N3CCN(C(=O)COc4c(OC)cccc4C(C)C)CC3)nc(N)c2cc1OC` (10 µM), for which the SARS-CoV-2 infection rate is 92.5%.

For `CN1CCN(C(=O)O[C@H]2c3nccnc3C(=O)N2c2ccc(Cl)cn2)CC1` (10 µM), the SARS-CoV-2 infection rate was 108%.

For `NC(=O)c1ncn([C@@H]2O[C@H](CO)[C@@H](O)[C@H]2O)c1O` [mizoribine] (10 µM), the SARS-CoV-2 infection rate is 112%.

For the compound `CC1CCc2c(N3CCC(O)CC3)c(F)cc3c(=O)c(C(=O)O)cn1c23` (centres undefined) [nadifloxacin] (10 µM), the SARS-CoV-2 infection rate is 106%.
